Measured values as given in PubChem BioAssay AID1508600 (Functional Genomics Laboratory (NCATS/FGL), 2020).
About 3,700 (7%) of roughly 53,000 sequences were called active. Only a selection was taken, and actives are over-represented in it overall. Unmarked numbers belong to inactive results.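 The calls were made as follows: active = gene knockdowns whose robust z-score for IL-1 alpha signal is at least 2 or at most -2, so actives lie on both sides; inactive = the rest.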

Assay: Components of the Cytosolic LPS Sensing Pathway: Gene Identification via Genome-wide siRNA Screen;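 also: robust z of the log signal after scaling to non-targeting control siRNA wells of the plate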
Conditions: RAW264.7 macrophages, IL-1a HTRF, actives lie on both sides, screened at 100 nM (by protocol), cells primed 5 h with Pam3CSK4 first
Summary of the method: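 IL-1a HTRF of supernatants after 24 hour LipidA transfection of Pam3CSK4-primed (5 hours) RAW264.7 cells, 48h post-siRNA transfection (100 nM). Scores: percent of plate negative-control median, then log-based robust z-score.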

Sequence | z-score
UGUAUCUUUCUGUAGUUCUTT against Taar7e | 0.195
GGAAGAUAAAUCACAAUCATT against Cdc37l1 | 0.051
GGAUCACCCAUACAGGAACTT against Pla2g2f | -2.1 (active)
GGAGAAGCUCUUAAAGAAATT against Traf3ip3 | 0.959
CGUGUUGGAGUACAAUGAGTT against Imp3 | -0.927
GGCGACACAAUAAGACAGATT against Wdr19 | 0.648
GGCUAAGGAAUGUCAAUAATT against Dnajc5g | 0.0787
GGCUUGUUUUGCCCAGAUGTT against Olfr398 | -2.94 (active)
CCACCUUCCUAUGUUUGUATT against Ebf2 | 3.73 (active)
GUGGAUUAGGGAAUUUCAUTT against Mrgprb1 | 1.84
GGAGUACAUGGUACACGUUTT against Fut8 | 1.52
GGCUGCAUCUAUAACAUAATT against Olfr611 | -0.767
GGAACAGCAGCUUCCCUAATT against 4930555G01Rik | -0.0144
GGAAGGUGUCAAUAAAGAUTT against Lypd3 | 0.0184
GGUUCACGGUUUAUAAAGUTT against Sgk3 | -0.652
GCGGAGAAUAACAUAUCUCTT against Fut8 | -0.521
GCUGAGAGUAUCCUUAUUCTT against Fhdc1 | 0.374
GGCUCUGAUGUUUCUAAAATT against Hdac10 | 1.29
GGUUACCAUGUGAAGCAGGTT against Tnfrsf14 | -0.461
GGACGAGCUGUAUUUGAAUTT against Gsk3a | -0.663
CGAGAUGUGUGUUAAAGGATT against Utp23 | 0.934
GCUAUGCUGUUUUAUGUGATT against Synpr | 0.212

Sequence | z-score
GGCUCAACGGCUUAGGGAATT against B3gat3 | 1.42
GCUCAACACUCGACAUUGUTT against Rrm1 | -2.56 (active)
GAAGCUGUCCAAGUACGAGTT against Atoh7 | -0.299
UCUAUCUCAUUACUAUUGUTT against Olfr190 | 0.649
GGAAAUGCCAUUUGAUUUGTT against Rfpl4 | 0.599
GGCACACACUGAUUUUUUUTT against Cops2 | 0.0987
GGGAGCAUCAAACAACAAUTT against Tbr1 | 0.742
GUGGACUUUUAGCAAUCAGTT against Olfr98 | -1.55
GGUUUGAAGAUGAUGCCUCTT against Nfkbil1 | -0.848
GGAUGGACAUCCAAGCAGGTT against Fabp9 | -1.97
GGUCUUCAUGGUCAAAGUGTT against Fzd10 | 2.11 (active)
GGAUCAAUGCACCUUCCAATT against Gpr85 | 1.61
CGACUUUGGACAAAAAUUGTT against Kdm2a | 0.638
GGGCAAUGAAUGACAUUGGTT against Gabrd | -0.368
GGCCAAGACACCCUUGUUUTT against Zfp524 | -0.376
GCAAGACCCUUCGAGUGAATT against Nkd2 | -1.2
GGAUUUAUGGCAAGUUUCUTT against Ppp2r5e | 0.00387
CGAAAGAGAUGAUGAUAAUTT against Arrdc3 | 0.641
GGCUUAAAGGUCCUGUGCUTT against Ighmbp2 | -2.89 (active)
GGGUUUUGAAAGAGGAAAATT against Osbpl8 | 1.52
GGAAACCUGAUUGCAUAUGTT against Nup37 | -0.259
GCUAUUUCUGCCUUUAGUCTT against Scamp5 | -0.0682

Sequence | z-score
GGACAUGACAUUUUUACGCTT against Cyp4f16 | -1.26
GGAAAUCCUCAGACAAAUGTT against Pdc | 0.93
GCACUAUCCACAUGCACAUTT against Olfr1281 | 0.469
GGAGAAAUUCGACUGAAAATT against Pcdhb13 | 3.47 (active)
GGCUUUGGAAUGAGAGCUUTT against Dynlrb1 | -2.07 (active)
CGUGACAUGCACGACUUCUTT against Tac2 | 1.49
GCGUGCAUAUAUCCAAUGCTT against Tardbp | 1.36
CCGCUUUUCAUAACACGAATT against Obp2a | 0.037
GGAUUCAAUUUUUUGCCAUTT against Pbdc1 | -1.74
GGCCAUUUAUCCAUGGUUGTT against Zdhhc17 | 0.954
GGUACCAUCACGUUGUGUATT against M6pr | -0.76
GGGAAUAUGACUGAAUAUATT against Ss18 | -1.05
CCUCGAGAGACUUUCAUGGTT against F2 | -0.475
GGUGCCAUCCCAAACUUUATT against Frat2 | 0.788
GGUGAAGAAGGAGACAAAGTT against Tmem43 | 0.347
GGUGAACAGAAGGACAGAUTT against Gm4736 | 0.479
GGUGUAUACUGUGAAAUCATT against Notch1 | -0.319
GGCACAGAAAAUCUUCAAATT against Ap2a1 | 0.97
GGGAAUCAAAGGCUUUGGGTT against Ms4a1 | -1.15
GCAUAGUGACCAUGGAUAATT against Olfr807 | 0.95
GGGCUAAGGCGAAAAGACUTT against Msx2 | 3.24 (active)
GCAAGCAGACUUGUCCUUCTT against Hnrnpc | -0.155

Sequence | z-score
GGAUCAAUGUGGUACCUAUTT against Sf3a1 | -2.79 (active)
CAACCGUUGUGGCCAUGACTT against Olfr59 | -0.332
CCUUCUAGAUGUCUUAAGATT against Zfp41 | -0.244
GGUAAUACCACCUCACCUUTT against Fam214b | -0.0713
CGUGGUUCCUCUUUGGUGUTT against Kcnj10 | -0.217
GCUUGGCUUCAGCAUAUGCTT against Phox2b | -0.867
GCGCAAACAACACAUCGUCTT against Ccpg1 | 0.503
GGGUAUGGUUCUGUUGGCATT against Pxmp4 | -1.45
GGAGAGCAUGUGACCAAAATT against Safb2 | 0.758
CGUGAUGGGACUUGAGAAGTT against Teddm1a | -0.454
GCUUUUACCGUUACGUCUUTT against Uggt1 | 2.18 (active)
GGACAAUGUGGUGCUGUCCTT against Slc34a3 | 0.492
GGUGGAAUGAAAGAACAAGTT against Klhl13 | 1.74
GGAAGGUGAAGCCAGUUUCTT against Traf3ip2 | 2.02 (active)
CCUUCUCCUCGUGCAAGUATT against Cort | 2.05 (active)
GGGUCCUUUUUAGCUGUAGTT against Vdac1 | 3.83 (active)
ACUGUAUGAAGAGGAAACATT against Krt87 | -2.14 (active)
GGACAACAAAGGGAGAUUCTT against Kctd12b | 1.43
GGUUAAAAUUGGCUAAAUGTT against Sertm1 | 1.5
GCAAAAAAUCACUUCGAGUTT against Mgat4a | -0.377
CCUAUUGAAAAGCCAAACUTT against Lypd11 | -0.651
GGCAUCACUGAUGAAUGAATT against Pacsin2 | -0.585

Sequence | z-score
GGUCAGAUUAUGCUUUAGATT against Mrgpre | -0.783
GGGCUGAAGUGAAAACAGCTT against Mmp8 | -0.523
GCAGUUCCCAUAGUUUUCUTT against Il1r2 | 6.07 (active)
GCUGCACAAGUGAUAUCCGTT against Trim26 | 0.397
CCACUAUGAAUCGUGGUUCTT against Sp6 | 0.731
GGAAGUUAAGCAUAGUUUCTT against Flrt3 | 1.15
GGGAUGAAGUCCUGGAUAATT against Atp6v1g1 | -0.953
GCAUCCUUAGUGAUUUCUATT against Slc48a1 | 0.601
GGCUUUGUGGAUUUUGAAGTT against Cabp4 | -1.2
GGACAUUUGAUAUUGAAGATT against B3gnt2 | -1.88
CCCUCUCCCUUCAAUGUGGTT against Cblif | -1.38
GGAUACUCUCAGGACGUGATT against Ncbp2 | -2 (active)
GGAUGUCCUGAAAGAAAAATT against H2-M9 | 0.633
GGAACUGGAAAACUUCAAATT against Mrvi1 | 1.04
GCAUCUCCCUUAUGUCUGUTT against Nubp2 | 2.12 (active)
GGACACCAUGCCACAGACATT against Hlx | -1.43
GGACCUAAACAACGUGUUGTT against Klf2 | 2.74 (active)
CCCAUCGAUCCAUCACAUUTT against Olfr63 | -1.47
GAUUAAUAGUGGUUUCUGATT against Olfr1219 | -0.219
